{"source": "the supplement of paper PMC10042075", "note": "Several values for one entry are separate records, joined by “and”; a condition that tells them apart may be missing. Identical values can stand only once. Counter-ions that a name gives are not always drawn.", "data": [{"test_system": "LASCPC-01", "experiment": "cell viability relative to DMSO control (fraction); higher = less growth inhibition (more viable cells)", "conditions": "2 µM; 72 h", "experimental": "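High-throughput single-dose screen in the LASCPC-01 NEPC cell line in 384-well plates. Cells were treated with each compound at 2 µM for 72 h, and viability was read by CellTiter-Glo luminescence. Values are normalised to the DMSO control (compound/DMSO) from three replicates; only the 5-HT-related subset of the 7315-compound library is given.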", "values": [{"molecule": "CCCN(CCC)C1CCc2cccc(O)c2C1", "note": "(stereo not given)", "cell viability": 0.92}, {"molecule": "NCCc1c[nH]c2ccc(C(N)=O)cc12", "note": "[5-Carboxamidotryptamine maleate]", "cell viability": 1.1}, {"molecule": "NCCc1c[nH]c2ccc(O)cc12", "note": "[Serotonin HCl]", "cell viability": 0.977}, {"molecule": "CC(N)Cc1c[nH]c2ccc(O)cc12", "note": "(stereo not drawn) [alpha-Methyl-5-hydroxytryptamine maleate]", "cell viability": 1.03}, {"molecule": "C[C@H]1CNCCc2ccc(Cl)cc21", "note": "[Lorcaserin HCl]", "cell viability": 1.18}, {"molecule": "CC(N)Cc1c[nH]c2ccc(OCc3cccs3)cc12", "note": "(stereo not given)", "cell viability": 1.18}, {"molecule": "COc1cc2c3c(c1OC)-c1ccccc1C[C@H]3N(C)CC2", "note": "[Nuciferine]", "cell viability": 0.818}, {"molecule": "CN1C[C@H](CNC(=O)OCc2ccccc2)C[C@@H]2c3cccc4c3c(cn4C)C[C@H]21", "note": "[Metergoline]", "cell viability": 0.997}, {"molecule": "COc1cc(N)c(Cl)cc1C(=O)NC1CN2CCC1CC2", "note": "(stereo not given) [Zacopride hydrochloride]", "cell viability": 0.366}, {"molecule": "CC(N)Cc1cccc(C(F)(F)F)c1", "note": "(single isomer, unassigned; (+)) [(+)-Norfenfluramine hydrochloride]", "cell viability": 1.09}, {"molecule": "CN1C(=O)COc2c(C(=O)NC3CN4CCC3CC4)cc(Cl)cc21", "note": "(stereo not given) [Azasetron hydrochloride]", "cell viability": 1.44}, {"molecule": "c1ccc2c(N3CCNCC3)cccc2c1", "note": "[1-(1-Naphthyl)piperazine hydrochloride]", "cell viability": 1.08}, {"molecule": "CN1CCN(c2cccc3[nH]c(=O)oc23)CC1", "note": "[Pardoprunox hydrochloride]", "cell viability": 1.03}, {"molecule": "C[N+]1(C)C2CCC1CC(OC(=O)c1c[nH]c3ccccc13)C2", "note": "(stereo not given) [3-Tropanylindole-3-carboxylate methiodide]", "cell viability": 0.906}, {"molecule": "Clc1ccc(C(OCCN2CCCCC2)c2ccccc2)cc1", "note": "(stereo not given) [Cloperastine hydrochloride]", "cell viability": 0.924}, {"molecule": "COc1ccc(C(CN(C)C)C2(O)CCCCC2)cc1", "note": "(stereo not given) [Venlafaxine hydrochloride]", "cell viability": 1.06}, {"molecule": "CC[C@@H](CO)NC(=O)[C@@H]1C=C2c3cccc4c3c(cn4C)C[C@H]2N(C)C1", "note": "[Methysergide maleate]", "cell viability": 1.1}, {"molecule": "CCCN(CCC)[C@@H]1CCc2cccc(O)c2C1", "note": "[R-(+)-8-Hydroxy-DPAT hydrobromide]", "cell viability": 1.03}, {"molecule": "NCCc1c[nH]c2ccccc12", "note": "[Tryptamine hydrochloride]", "cell viability": 0.96}, {"molecule": "C[C@H](N)CN1CCc2ccc(Br)cc21", "note": "[VER-3323 hemifumarate salt]", "cell viability": 1.16}, {"molecule": "CN1C[C@H](C(=O)N[C@]2(C)O[C@@]3(O)[C@@H]4CCCN4C(=O)[C@H](Cc4ccccc4)N3C2=O)C[C@@H]2c3cccc4[nH]cc(c34)C[C@H]21", "note": "[Dihydroergotamine methanesulfonate]", "cell viability": 1.18}, {"molecule": "N#Cc1ccc(N2CCN(C(=O)COc3ccc4[nH]cc(CCN)c4c3)CC2)cc1", "note": "[Donitriptan monohydrochloride]", "cell viability": 1.08}, {"molecule": "O=[N+]([O-])c1ccc2nc(N3CCNCC3)ccc2c1", "note": "[Quipazine,6-nitro-,maleate]", "cell viability": 1.04}, {"molecule": "Cc1[nH]c2ccc(O)cc2c1CCN", "note": "[2-Methyl-5-hydroxytryptamine maleate]", "cell viability": 0.982}, {"molecule": "O=c1ccc2cc3ccoc3c(O)c2o1", "note": "[Xanthotoxol]", "cell viability": 1.15}, {"molecule": "CNCCc1c[nH]c2ccc(O)cc12", "note": "[N-omega-Methyl-5-hydroxytryptamine oxalate salt]", "cell viability": 1.11}, {"molecule": "O=S1(=O)N(CCN2CC=C(c3c[nH]c4cc(F)ccc34)CC2)c2cccc3c2N1CCC3", "cell viability": 0.982}, {"molecule": "NCCc1c[nH]c2ccc(O)cc12", "note": "[Serotonin hydrochloride]", "cell viability": 0.606}, {"molecule": "COc1ccc2c(c1OC)CN1CCc3cc4c(cc3C1C2)OCO4", "note": "(stereo not given) [Tetrahydroberberine THB]", "cell viability": 0.961}, {"molecule": "NCCc1c[nH]c2ccccc12", "note": "[Tryptamine]", "cell viability": 1.08}, {"molecule": "COc1ccc2[nH]cc(CCN)c2c1", "note": "[O-Methylserotonin hydrochloride]", "cell viability": 0.981}, {"molecule": "CN1CCC[C@@H]1Cc1c[nH]c2ccc(Nc3ncccc3[N+](=O)[O-])cc12", "cell viability": 0.897}, {"molecule": "CN1c2ccccc2C(NCCCCCCC(=O)O)c2ccc(Cl)cc2S1(=O)=O", "note": "(stereo not given) [Tianeptine sodium]", "cell viability": 0.963}, {"molecule": "COc1ccc(C(CN(C)C)C2(O)CCCCC2)cc1", "note": "(stereo not given) [Venlafaxine]", "cell viability": 1.04}, {"molecule": "COc1ccc2[nH]cc(C3=CCNCC3)c2c1", "cell viability": 0.776}, {"molecule": "Clc1ccc([C@]23CNC[C@H]2C3)cc1Cl", "note": "[Amitifadine hydrochloride]", "cell viability": 0.896}, {"molecule": "COc1ccccc1N1CCNCC1", "note": "[1-(2-Methoxyphenyl)piperazine hydrochloride]", "cell viability": 0.869}, {"molecule": "CCCN(CCC)C1CCc2cccc(O)c2C1", "note": "(stereo not given) [(?-8-Hydroxy-DPAT hydrobromide]", "cell viability": 1.16}, {"molecule": "CN1CCC(c2c[nH]c3ccc(O)cc23)CC1", "cell viability": "0.966 and 0.511"}, {"molecule": "CN1CCN(c2nc3ccccc3nc2Cl)CC1", "cell viability": 0.966}]}]}
